Laboratory results published in ChEMBL document CHEMBL4513216, “Probing the Open Global Health Chemical Diversity Library for Multistage-Active Starting Points for Next-Generation Antimalarials” (ACS Infect Dis, 2020).
Among all 68,000 compounds or so, about 2,700 (4%) showed an effect of 50% or more. The sample holds strong results, similar compounds and a random draw of the others, so the mix is not that of the screen.

test system: Plasmodium berghei; test: Screen against P. berghei liver stage (PbLuc), transformed with Luciferase, at 2uM; assay type: functional, HepG2; conditions: tested at 2 uM

In order of rising INHIBITION:
1. CC(CO)(NCc1noc(Cc2ccccc2)n1)C1CCCCC1 (stereo not drawn)  -69.13%
2. O=C(c1ccc(F)c(Cl)c1)N1C[C@H]2CC[C@@H](C1)N(Cc1ccccc1)C2  -38.33%
3. NC(=O)c1ccc(CN2CCC(N3CCCC3)CC2)cc1  -29.69%
4. CCc1ccc(C(=O)N2CCCC(CNS(C)(=O)=O)C2)o1 (stereo not drawn)  -23.94%
5. COCCN1CCC(Nc2c(F)cc(C#N)cc2F)CC1  -22.01%
6. CN(C)S(=O)(=O)N1C[C@H]2CC[C@@H](C1)N(Cc1cccc(C#N)c1)C2  -19.83%
7. COCc1nc(C(=O)NS(=O)(=O)c2ccc(Cl)cc2F)cs1  -7.88%
8. CC(=O)NCCNC(=O)c1cnc2c(c1)nc(-c1ccccc1Cl)n2C  -5.51%
9. CN(C)CCNC(=O)c1cnc2c(c1)nc(-c1ccccc1Cl)n2C  -1.73%
10. Cn1c(-c2ccccc2Cl)nc2cc(C(=O)NCCOCCO)cnc21  2.7%
11. NC(=O)c1ccc(CN2CCCC(N3CCCCCC3)C2)cc1 (stereo not drawn)  9.8%
12. CCNC(=O)N1CCc2ccc(NC(=O)NCCOCC)cc21  10.1%
13. COc1ccc(NC(=O)CCC2CCCN(S(=O)(=O)C3CC3)C2)cc1Cl (stereo not drawn)  13.99%
14. Cc1oc(C(=O)O)cc1S(=O)(=O)Nc1cc(Cl)ccc1F  16.64%
15. Cc1oc(C(=O)O)cc1S(=O)(=O)Nc1ccc(Cl)c(Cl)c1  16.79%
16. CCc1nc(CNC(C)(CO)C2CCCCC2)no1 (stereo not drawn)  17.89%
17. Cn1c(-c2ccccc2Cl)nc2cc(C(=O)NCC3(C)COC3)cnc21  21.24%
18. Cn1cc(C(=O)N2CCCC(c3cc(O)n(C)n3)C2)cn1 (stereo not drawn)  27.39%
19. Cc1cn2nc(N3CCCC3CC(C)(C)C)sc2n1 (stereo not drawn)  29.11%
20. CSCC(=O)N[C@H]1CN(CC2CCOCC2)C[C@@H]1c1ccccc1  37.15%
21. Cc1n[nH]c(C)c1NC(=O)CN1CCOC(Cn2cccn2)C1 (stereo not drawn)  37.52%
22. CS(=O)(=O)NCC(=O)N[C@H]1CN(CC2CC2)C[C@@H]1c1ccccc1  48.93%
23. Cc1oc(C(=O)O)cc1S(=O)(=O)Nc1ccc(Cl)c(F)c1  56.67%
24. Cn1c(-c2ccccc2Cl)nc2cc(C(=O)NC(CO)CO)cnc21  56.89%
25. Cn1c(-c2ccccc2Cl)nc2cc(C(=O)NCC3(CO)CC3)cnc21  58.53%
26. NC(=O)c1ccc(CN2CCCC(N3CCCC3)C2)cc1 (stereo not drawn)  58.65%
27. COCCc1noc(CNC(C)(CO)C2CCCCC2)n1 (stereo not drawn)  65.79%
28. O=C(CCO)N[C@H]1CN(CC2CCC2)C[C@@H]1c1ccccc1  75.86%
